# Results taken from PubChem BioAssay (Tox21).
# Unmarked numbers belong to inactive results. Where a call stands in place of a potency, no number is given. Calls of active or inactive are those of the source. Calls come from the whole dose curve; as a rule, active = well fitted curve in the direction sought with a large enough effect in the repeat runs; inconclusive = weak or mixed curves; inactive = flat fitted curve, though single readings scatter.
# Experiment: qHTS assay to test for compound auto fluorescence at 460 nm (blue) in HepG2 cells (AID 720687)
# Conditions: autofluorescence 405/460 nm, 1 h; series mostly up to 91.3 µM
# Excerpt: U.S. Tox21 Program National Center for Advancing Translational Sciences [NCATS] NIH Chemical Genomics Center [NCGC] U.S. Environmental Protection Agency [EPA] National Institutes of Environmental Health Sciences [NIEHS] National Toxicology Program [NTP] U.S. Food and Drug Administration [FDA] Tox21 Assay Overview: Compound auto fluorescence often interferes with screening of the compound library against various biological targets and signaling pathways. Some of these compounds may have fluorophoric properties. Such properties may interfere with the assay outputs resulting in false positives and/or negatives. To decrease such complications and ensure the compound activities are relevant in terms of biological response, the Tox21 10K compound library was screened for auto fluorescence. From the fluorophores used as reporter signals in our screening assays, the auto fluorescence equivalencies of compounds against three fluorophores have been evaluated: Triamterene, Fluorescein and Rose Bengal sodium for blue, green and red fluorescence, respectively. The fluorescence intensities were measured using Excitation/Emission wavelengths at 405/460nm, 485/535nm and 540/590nm for blue, green and red labels, respectively. This assay includes the blue fluorescence data.
# Tox21 Assay Protocol Summary: 2,000 HepG2 cells in 5 uL of culture medium (MEM containing 10% FBS) per well were dispensed into black wall/clear bottom 1536-well plates using a Multidrop Combi Dispenser (ThermoFisher Scientific, Waltham, MA). The assay plates were incubated overnight at 37 C to allow cell attachment to the well bottom, followed by the transfer of 23 nL compound or DMSO vehicle by a pintool work station (Kalypsys , San Diego, CA). After the assay plates were incubated for 1 hr at 37 C and 5% CO2, fluorescence intensities in the assay plates were measured by an Envision (PerkinElmer, Shelton, CT) plate reader using three labels for measuring blue, green and red fluorescence at […] 460, 535 and 590 nm respectively.
SMILES,Potency,"fluorescence, % of fluorescent control"
CSc1nc(NC2CC2)nc(NC(C)(C)C)n1,inactive,–
C=C(C)C1CC=C(C)C(O)C1 (stereo not given),inactive,–
C1CCCCCCCCCCC1,–,-0.112% [at 18.6 µM]
OCc1ccccn1,inactive,–
O=C(O)CCNC(=O)c1ccc(N=Nc2ccc(O)c(C(=O)O)c2)cc1,inactive,–
O=C(O)c1ccccc1S,inactive,–
O=C1C(CCS(=O)c2ccccc2)C(=O)N(c2ccccc2)N1c1ccccc1 (stereo not given),–,-0.182% [at 18.6 µM]
C=C(C)[C@H]1CC=C(C)CC1,inactive,–
O=C1OC(=O)c2cc([N+](=O)[O-])ccc21,inactive,–
Cc1nc(-c2ccc(OCC(C)C)c(C#N)c2)sc1C(=O)O,inactive,–
Nc1nc2c(ncn2CCC(CO)CO)c(=O)[nH]1,inactive,–
CCCCCCCCCCCl,inactive,–
CCCCCCCCN(C)CCCCCCCC,inactive,–
CCCCC=O,inactive,–
Cc1c(C)n(CCN(C)C)c2ccc(C(=O)OCCN(C)C)cc12,inactive,–
CC(C)c1cccc(O)c1,inactive,–
CC(C)(C)N(CCO)CCO,inactive,–
CC(C)(C)OC(=O)N1C[C@@H](F)C[C@H]1C(=O)O,inactive,–
CC(C)CCCCCCN,inactive,–
CCCCCCC(=O)OCC,inactive,–

SMILES,Potency,"fluorescence, % of fluorescent control"
Oc1ccc2c(c1)OC[C@@H](N1CCC(O)(c3ccc(F)cc3)CC1)[C@H]2O,inactive,–
CCC(=O)Nc1cccc(N)c1,inactive,–
CC1=CC(C)C(C=O)C(C)C1 (stereo not given),inactive,–
CCO[Si](CCCN=C=O)(OCC)OCC,inactive,–
Cc1ccc(N)cc1[N+](=O)[O-],inactive,–
C#CC(O)C(CC)CCCC (stereo not given),inactive,–
N#CCc1ccccc1[N+](=O)[O-],inactive,–
CO[Si](OC)(OC)OC,inactive,–
COC(=O)CCCCCCCCC(=O)OC,inactive,–
CC(C)(O)C(=O)c1ccc(OCCO)cc1,inactive,–
CN1[C@@H]2CC[C@H]1CC(NC(=O)n1c(=O)[nH]c3ccccc31)C2 (stereo not given in full),inactive,–
CCCC=O,inactive,–
CC(=O)NC(Cc1ccccc1)C(=O)O (stereo not given),inactive,–
COC(C(=O)O)c1ccccc1 (stereo not given),inactive,–
COc1cccc(OC)c1,inactive,–
O=C(O)c1ccc[n+]([O-])c1,inactive,–
O=C(O)/C=C/c1ccc(Cn2ccnc2)cc1,–,0.143% [at 18.6 µM]
CC(CCO)CCCC(C)(C)O (stereo not given),inactive,–
O=C(O)C(O)[C@H](O)[C@@H](O)[C@H](O)[C@H](O)CO (stereo not given in full),inactive,–
c1ccc(SCCSc2ccccc2)cc1,inactive,–
